NIH3T3 tox: cytotoxic compounds in NIH 3T3 cells; NIH 3T3 viability, CellTiter-Glo ATP luminescence, 48-72 h; 94,000 compounds, 4.3% hits; AID 1345082; Potency, µM (top dose mostly 96.7 µM), without a hit: at the top dose activity change, negative = cytotoxicity, hits mostly inhibitors; note: nearly all actives have a fitted effect of over 55% in size
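Cytotoxicity was measured by CellTiter-Glo ATP luminescence after 48 or 72 h compound exposure at 37 °C. Mouse NIH 3T3 fibroblasts were seeded at 400 cells/well and dosed by 23 nL pin transfer.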
HEK cytotox: cytotoxic compounds in HEK 293 cells; HEK 293 viability, ATP luminescence (CellTiter-Glo), 48-72 h; Potency, µM (series often up to 115 µM), inactives show at the highest dose activity change, negative = cytotoxicity, most hits filed as inhibitors; 94,000 compounds, 6.6% hits; note: nearly all actives have a fitted effect of over 60% in size
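Pintool-delivered compounds were incubated with HEK 293 cells (250 cells/well) at 37 degree Celsius for 48 or 72 hr. ATP-dependent luminescence (CellTiter-Glo) then reported remaining viable cells.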
NPR1 antag: human Npr1 receptor antagonism; Potency, µM (doses to about 46.3 µM), without a hit: at the highest dose activity change, negative = inhibition, most hits filed as inhibitors; HEK293 hNpr1 GloSensor cGMP, ANP-stimulated luminescence; 76,000 compounds, 1.6% hits; calls by dose curve; note: nearly all actives have a fitted effect of over 60% in size
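HEK293 cells stably expressing human Npr1 and cGMP GloSensor pGS-40F, loaded 2 h with 2% GloSensor reagent, given compound 30 min at room temperature. Luminescence read before and 20 min after 0.1 nM hNppA.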
FLuc inh: Photinus pyralis luciferase inhibition; P08659; purified P. pyralis luciferase, luminescence, biochemical; Potency, µM (series often up to 115 µM), most hits filed as inhibitors; 76,000 compounds, 2.5% hits; note: nearly all actives have a fitted effect of over 65% in size
Target sequence (P08659 whole entry, looked up): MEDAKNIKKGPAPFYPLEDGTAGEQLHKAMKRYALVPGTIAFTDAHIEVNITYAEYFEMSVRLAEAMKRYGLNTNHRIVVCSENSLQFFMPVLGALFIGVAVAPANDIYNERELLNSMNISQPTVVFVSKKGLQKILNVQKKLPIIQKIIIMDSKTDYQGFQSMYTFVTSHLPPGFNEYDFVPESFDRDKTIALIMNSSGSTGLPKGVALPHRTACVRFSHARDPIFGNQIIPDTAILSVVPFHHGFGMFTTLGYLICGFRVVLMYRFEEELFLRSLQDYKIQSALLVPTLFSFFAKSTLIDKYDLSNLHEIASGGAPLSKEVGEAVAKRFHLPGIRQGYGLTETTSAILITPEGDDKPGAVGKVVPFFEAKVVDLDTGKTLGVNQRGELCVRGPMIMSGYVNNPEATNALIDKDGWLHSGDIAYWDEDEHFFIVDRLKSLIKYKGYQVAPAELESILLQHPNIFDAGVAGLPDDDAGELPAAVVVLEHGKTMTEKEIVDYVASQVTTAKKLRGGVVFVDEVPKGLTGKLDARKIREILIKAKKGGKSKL
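Purified 10nM P. pyralis luciferase with 10uM D-luciferin and 10uM ATP in 50mM Tris acetate pH 7.5, 10mM Mg acetate, 0.01% Tween-20, 0.05% BSA. qHTS titration; luminescence read by CCD imager.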
An asterisk follows results filed as active; i = inactive; ? = inconclusive; / = not tested or not shown; ! = repeats disagree; [ ] = another dose, or the depositor's remark. The list is not random: actives were taken first. Their share in the collection is about 11%. Unless noted, calls come from the whole dose curve; as a rule, active = well fitted curve in the direction sought with a large enough effect; inconclusive = small, poorly fitted or top-dose-only effect, or another doubt; inactive = no such curve, though single readings can be large; an effect the other way counts as inactive or inconclusive. % is set by controls: 0 for no effect and ±100 for the full control effect; potency is the fitted concentration of half-maximal effect.

SMILES	NIH3T3 tox	HEK cytotox	NPR1 antag	FLuc inh
COc1cccc(CNC(=O)CN2C(=O)NC3(CCCCC3)C2=O)c1	-10%	0%	1%	i
O=C(NC[C@H]1COCc2nc3cc(C(F)(F)F)ccc3n21)C1CC1	-24%[138 µM]	?	-4%[70.6 µM]	i
Cc1ccc(-c2cc(C(=O)N3CCC(Cc4nncn4C(C)C)CC3)c3ccccc3n2)cc1C	?	13µM*	-27%	5.6µM*
Fc1ccc(Nc2cnc3ccc(-c4ccccc4)nn23)cc1	79µM*	100µM*	-22%[70.6 µM]	i
COCC(=O)N1CCC(C(=O)N2CCC3(CC2)CC(=O)Nc2ccccc2O3)CC1	1%	i	/	/
O=C(NC1CCN(c2cc(-c3ccc(Cl)cc3)[nH]n2)C1)c1ccc2[nH]ccc2c1 (stereo not given)	40µM*	?	-24%	?
O=C(c1ccc2c(c1)OCO2)N1CCCC2(CNc3ncccc3[S+](=O)([O-])N2)C1 (stereo not given)	-21%	-14%	/	/
Cc1cc(C(=O)N2CCC3(CC2)CC(CN2CCOCC2)N(C)C3)n(C)n1 (stereo not given)	2%	i	/	/
O=C(Nc1cc(-c2ccccn2)nn1-c1ccccc1)c1ccc2ccccc2n1	-24%	-17%	/	/
Cc1ccc(CNC(=O)c2cccc3c2CCN3C(=O)c2ccc(F)cc2)o1	-14%	?	-9%	i
CCCNC(=O)c1c(C)oc2ccn(Cc3ccc(F)cc3)c(=O)c12	?	35µM*	-15%	i
COc1ccccc1-c1ccc(CN2CCN(c3cc(Cl)ncn3)C(=O)C2)cc1	?	45µM*	-11%[70.6 µM]	i
COc1cc(C(=O)NC2CCCN(c3cc(-c4ccccc4)[nH]n3)C2)cc(OC)c1OC (stereo not given)	?	?	-10%	35µM*
COc1ccc(Nc2ccnc(N3CCC(NC(=O)c4ccccc4C)CC3)n2)cc1	40µM*	40µM*	/	/
CN1Cc2c(cc(N3CCOCC3)nc2-c2cccc(N[S+](C)(=O)[O-])c2)C1=O	14µM*	?	7%[70.6 µM]	i
O=C1NC2(CCN(Cc3ccccc3C(F)(F)F)C2)Oc2ccccc21 (stereo not given)	-3%	-3%	4%	i
COCCCNC(=O)c1ccc2oc(-c3ccncc3Cl)nc2c1	-30%	?	/	/
COc1ccc(C(=O)N2CCC3(CC2)CCN(Cc2cccs2)c2ccccc2O3)cc1	?	40µM*	7%	i
CC(C)CN1CCN(C(=O)C2CCCN(S(C)(=O)=O)CCC(=O)NCC2)CC1 (stereo not given)	5%	-3%	-3%	i
COc1ccc(-c2ccc3ncc(Nc4cc(F)ccc4OC)n3n2)cn1	-11%[138 µM]	?	-7%[70.6 µM]	i
CC(C)N1C[C@H](O)C[C@H]1c1nc(-c2ccc3c(c2)OCO3)no1	-30%[174 µM]	-23%[172 µM]	0%[70.6 µM]	40µM*
COc1ncccc1-c1nccc2c(=O)cc(N3CCOCC3)oc12	50µM*	?	-4%[70.6 µM]	i
CN(c1ccccc1)c1cc(=O)c2ccnc(-c3cccnc3)c2o1	18µM*	-28%[172 µM]	7%[70.6 µM]	i
O=C(NCc1ccccc1)N[C@H]1CO[C@H]2[C@@H]1OC[C@@H]2n1nnnc1Oc1ccc(-n2ccnc2)cc1	-2%	0%	0%	i
Cc1noc(C)c1-c1cc2cc(C(C)C)oc2c(-c2cccc(CO)c2)n1	?	71µM*	-13%[70.6 µM]	i
SMILES	NIH3T3 tox	HEK cytotox	NPR1 antag	FLuc inh
Cc1csc(NC(=O)c2nc3c(o2)CCN(Cc2cc(F)ccc2F)CC3)n1	?	?	-13%[70.6 µM]	28µM*
COC(=O)[C@@H]1Cc2ncn(Cc3ccc(OC)cc3)c2CN1CCCc1ccccc1	?	?	-25%[70.6 µM]	i
CCC(=O)N1CCc2c(C(=O)NCc3cccnc3)cccc21	i	-2%	-3%	i
CCC(CC)NC(=O)CCC1CCN(C(=O)c2ccc(C)cc2)CC1	-6%	-11%	-13%	40µM*
COc1ccc(CNC(=O)C(N)c2c(C)n[nH]c2C)c(F)c1F (stereo not given)	-8%	-5%	0%	i
COc1ccc(-c2cc(N3CCCC(NC(=O)c4ccc(F)c(F)c4)C3)n[nH]2)cc1 (stereo not given)	?	?	-21%	?
Cc1ccc(C(=O)NCCn2cccc2-c2nc(-c3ccc4c(c3)OCO4)no2)cc1C	?	?	-23%	11µM*
Cn1ncc2c(C(=O)NCC3CCCCCC3)cc(-c3ccccc3F)nc21	?	32µM*	/	/
O=C(NC1CCCN(c2cc(-c3ccccc3)[nH]n2)C1)C1CCCC1 (stereo not given)	-24%	?	-11%	i
CN1CCC2(C1)CN(CC1CC1)c1ccc(C(=O)NC3CCC3)cc12 (stereo not given)	?	?	-3%[70.6 µM]	i
COc1ccccc1-c1cccc(C(=O)N2CCC[C@H]2C(=O)NCc2cccc(F)c2)c1	-18%	?	/	/
O=C(Nc1ccc2c(c1)OCCO2)N1CCCC1c1nc(CCOCC2CCCC2)no1 (stereo not given)	-23%	?	0%	?
O=C(Nc1ccc([C@@H](O)[C@H]2COCC(=O)N2Cc2ccc(F)cc2)cc1)c1ccccc1	?	100µM*	-7%[70.6 µM]	i
O=C(COc1ccccc1)NC[C@H]1O[C@H](Cc2cc(CN3CCNCC3)on2)CC[C@@H]1O	5%	i	1%	i
CCOc1ccc(NC(=O)c2cc3n(n2)CC(c2ccc4c(c2)OCO4)OC3)cc1 (stereo not given)	?	22µM*	16µM*	?
COc1ccccc1-c1ccc(CN2CCCCC2C(=O)NCCc2ccccc2)cc1 (stereo not given)	40µM*	40µM*	/	/
CC1=C[C@@H](CNC(=O)COCC(=O)O)[C@H](C(C)C)C[C@H]1Cc1nc2ccc(C)cc2[nH]1	2%[174 µM]	-20%[172 µM]	-2%[70.6 µM]	i
O=C(O)CCn1ncc2cc(OCC3CCN(C(=O)OC4CCCC4)CC3)ccc21	25µM*	?	1%[70.6 µM]	?
Cc1cccc(Cl)c1NC(=O)CN1C(=O)NC(c2ccc(Cl)cc2)C2=C1COC2=O (stereo not given)	?	32µM*	-13%	i
COCCNC(=O)[C@H]1C[C@H](Oc2ccccc2)CN1Cc1cccc(C)c1	-24%	13µM*	0%	i
Cc1csc(NC(=O)c2nc3c(o2)CCN(CC2CCCC2)CC3)n1	?	?	-3%[70.6 µM]	28µM*
COc1ccc(OCc2nc(C)c(CCO)c(=O)n2CC(=O)Nc2ccc(C)c(C)c2)cc1	-25%	?	-8%	i
Cc1cc(C)cc(N2CCN(c3cc(C4CC(O)C4)ncn3)CC2=O)c1 (stereo not given)	-20%	-19%	2%	i
Cc1ccc(NC(=O)Cn2ccn3nc4c(c3c2=O)CCCCC4)cc1C	-25%	40µM*	?	i
COc1ccc(C)cc1NC(=O)Cn1nc2n(c1=O)CCCCC2	3%	2%	-12%	i
COc1cccc(CN2CCCC(NC(=O)Nc3ccccc3OC)C2)c1 (stereo not given)	-22%	-28%	0%	i

Compound activity from PubChem BioAssay.
